# Screen size: about 65,000 compounds; about 2,100 (3.2%) showed an effect of 50% or more. The median lay at about -52%. The sample holds strong results, similar compounds and a random draw of the others, so the mix is not that of the screen.
# Tested on: Plasmodium falciparum
# Assay: Screen against P. falciparum Asexual Blood Stage (ABS), at 5uM
# Format: functional, Dd2
# Conditions: tested at 5 uM
row,SMILES,INHIBITION
1,O=C(Cc1ccc2c(c1)OCC2)Nc1nc[nH]n1,-116%
2,Cc1ccc(CN2CCC3(CC2)NC(=O)CC3c2ccccc2)s1 (configuration not stated),53.7%
3,c1ccc2oc(CN3CCCC3c3noc(C4CC4)n3)nc2c1 (configuration not stated),54.4%
4,c1ncn(Cc2ccc(CNCc3ccc4c(c3)OCCO4)cc2)n1,0.0598%
5,Cc1ccc2c(c1)CN(C(=O)c1cnc(C)cn1)C(CN(C)C)CO2 (configuration not stated),-86.1%
6,CSc1nccc(N2CCC3(CCCN(Cc4ccc(F)cc4)C3)C2)n1 (configuration not stated),2.13%
7,COc1cc(C)sc1C(=O)NCCC(=O)N(C)c1ccccc1,33.9%
8,CS(=O)(=O)N1C[C@@H]2COC[C@]2(CN2CCOCC2)C1,-107%
9,CN(C)CCOCC1CN(Cc2ccsc2)Cc2ccnn2C1 (configuration not stated),38.6%
10,Cc1ccc(-c2cn[nH]c2C2CCCN(c3ncccn3)C2)cc1 (configuration not stated),-1.86%
11,CCC(=O)N1CCCC1c1nc(N(C)C)ncc1-c1ccc(Cl)cc1 (configuration not stated),19.6%
12,CCS(=O)(=O)c1ncc(CN(C)C)n1Cc1ccccc1,-37.3%
13,CCCc1nc(N2CCCN(c3ccncc3)CC2)c2cnn(C)c2n1,65%
14,O=C(c1sccc1C1CC1)N1CCN(Cc2cscn2)CC1,-52.2%
15,Cc1ccc(CCN2CCCC23Cc2ccccc2CNC3=O)cc1 (configuration not stated),-15.1%
16,CC(=O)Nc1nc(C(=O)NCCOc2ccc(C)cc2)cs1,-4.82%
17,COCCN1CCOCC2(CCCN(Cc3cccc(F)c3)C2)C1 (configuration not stated),9.71%
18,c1cnc(NC2COC3(CCN(Cc4ccoc4)CC3)C2)nc1 (configuration not stated),-27.7%
19,CCCC(NC(=O)c1cc(C)c(F)cc1F)c1nnn[nH]1 (configuration not stated),-94.1%
20,CC(Cn1ccnc1)NC(=O)N1CCN(Cc2ccsc2)CC1 (configuration not stated),58.4%
21,CSCC[C@H](N)c1nnc(SCC(=O)Nc2ccc(Br)cc2)o1,-102%
22,Cc1nc(C)n(CC2CCCN2CCCOc2ccc(C#N)cc2)n1 (configuration not stated),-33.2%
23,COc1ccc(Cl)cc1CCNC(=O)N(C)CC1CCOC1 (configuration not stated),-102%

row,SMILES,INHIBITION
1,Cc1ccc(S(=O)(=O)N2CC[C@H]3CO[C@H](CN(C)C)[C@H]3C2)cc1,12.4%
2,O=C(COc1ccc(F)cc1)N1CCO[C@H]2[C@@H](OCC3CC3)CC[C@@H]21,-24%
3,COc1ccc(CN(C)CC(O)COCc2ccccc2Cl)c(OC)c1 (configuration not stated),-5.65%
4,CC(CNC(=O)C1(c2ccc(F)cc2)CC1)CN1CCCC1=O (configuration not stated),11.4%
5,CN1C(Cn2cccn2)C[C@@H]2CN(Cc3cnn(C)c3)CC[C@@H]21 (some centres not stated),-48.5%
6,Cc1cc(C2CCCN2CCC(=O)N2CCc3sccc3C2)no1 (configuration not stated),-1.53%
7,Cc1nn(C)c(C)c1C1CCCN1C(=O)c1ccc(N(C)C)nc1 (configuration not stated),-54.2%
8,Cc1ccc(C(C(=O)NC(C)(C)CN2CCCC2)N(C)C)cc1 (configuration not stated),52%
9,COCCNc1ncc(-c2cccc(OC)c2)c(-c2nccn2C)n1,69.3%
10,CN1CCCC1CNC(=O)CCOc1ccc(Br)cc1 (configuration not stated),62.6%
11,CCc1cc(N2CCSCC2)n2nc(C)c(C)c2n1,-90.3%
12,Cc1c[nH]nc1C1CCCCN1C(=O)CCn1nccc1C (configuration not stated),-97%
13,Cc1ncnc2c1CCN(C(=O)N(C)C)CC2,-100%
14,Cc1nc(NC2(CN3CCCCC3)CCCCC2)c2cnn(C)c2n1,56%
15,Cc1ccc(NC2CCN(C(=O)c3cccc4[nH]ncc34)CC2)nn1,-12.4%
16,COc1ccc2[nH]nc(CN3CCC(C(=O)N4CCCCC4)CC3)c2c1,13.7%
17,c1cc(CNCc2cccc3c2OCCCO3)cc(Cn2cncn2)c1,48.9%
18,OCC1CCC2(CC1)CN(Cc1ccsc1)Cc1ccccc1O2 (configuration not stated),-50.7%
19,CC(C)N(C)Cc1cn2c(n1)CN(C(=O)Cc1ccccc1)CC2,-63.5%
20,CCC1=NN2C(=N)C(=Cc3cccn3-c3ccc(Br)cc3)C(=O)N=C2S1,-87.5%
21,c1ccc(C2Cn3ccnc3CN2Cc2ncc[nH]2)cc1 (configuration not stated),-116%
22,CC(O)(CN1CCN(CCO)CC1)c1cccc(C(F)(F)F)c1 (configuration not stated),45.7%
23,Cc1nc(CN2CCCN(C(=O)c3cccnc3O)CC2)cs1,49.4%

row,SMILES,INHIBITION
1,Cc1nn(C)c(N2CCCN(C)CC2)c1CNC(=O)CCC(C)C,-12.6%
2,COc1ccc(CC2(CO)CCN(c3cc(C(N)=O)ccn3)CC2)cc1,-129%
3,Cc1ccc(CN2Cc3nnn(C)c3C(COCc3ccccc3)C2)s1 (configuration not stated),-43.4%
4,COc1ccccc1C(NCc1ccc(SC)cc1)c1nccn1C (configuration not stated),69.7%
5,COc1ccc2c(c1)C(=O)NC1(CC2)CCN(Cc2ccccn2)C1 (configuration not stated),-30.5%
6,CC(=O)N1CCO[C@@H]2CN(S(=O)(=O)c3ccc(F)cc3)CC[C@@H]2C1,-83.8%
7,CN1C(=O)CN(C(=O)c2ccc(=O)n(C)c2)c2ccccc21,-50.5%
8,c1cnnc(N2CCCC2CNCc2nc3ccccc3o2)c1 (configuration not stated),-31.6%
9,Cc1cc(C(=O)N[C@H]2CN(CCC(N)=O)C[C@@H]2C2CC2)sc1C,-43.8%
10,CNCc1cc(C)n(-c2ccccc2OC)c1C,30.8%
11,Cc1cccc(Nc2cc(C)nc(C3CCN(C(C)C)C3)n2)n1 (configuration not stated),-36.6%
12,O=C(Cn1ccc2cc(Br)ccc21)NC[C@@H]1CCCN2CCCC[C@H]12,-14%
13,CC(=O)N1CC[C@H](c2nc3cc(F)ccc3o2)C1,-105%
14,COc1ccc(S(=O)(=O)C2CCN(C(=O)c3cc(C)cs3)CC2)cc1,-23.3%
15,c1cc(CC2CCCNC2)nc(NCCc2cnccn2)c1 (configuration not stated),-96.3%
16,COc1c(F)cc(-c2cn(CCn3c(C)cc(C)nc3=O)nn2)cc1Cl,59.7%
17,CN(Cc1ccco1)C[C@H]1OC[C@@H]2CCN(Cc3nccs3)C[C@@H]21,11.4%
18,Cc1cccc2c1ccn2CCC(=O)Nc1c2c(nn1C)CSC2,-53.4%
19,Cc1nccn1-c1ccc(N2CCC(N[C@H](C)C(C)C)CC2)cc1,-49.6%
20,O=C(C1CCC1)N1CCC(C2CCN(Cc3ccc(Cl)cc3)C2)CC1 (configuration not stated),65.6%
21,CN(C)C(=O)CN1CCC2(CC1)COc1ccccc1S(=O)(=O)N(C)C2,-44.5%
